Data published in publication PMC7862700, “An all-to-all approach to the identification of sequence-specific readers for epigenetic DNA modifications on cytosine”.

Key:
Experiment in all cases: DAPPL (digital affinity profiling via proximity ligation, sequencing); 10 mM Tris-HCl pH 7.5, 50 mM NaCl, 1 mM DTT, 4% glycerol, room temperature, 30 min; GST-TFs on glutathione beads, 16-mer random dsDNA library, 0.1% formaldehyde crosslink after washing; high values mean tight binding
FEV = biological target: T1, FEV (Homo sapiens, UniProt Q99581 1-238); details: protein: recombinant; tags: N-terminal GST; dsDNA, one strand shown
T1 sequence: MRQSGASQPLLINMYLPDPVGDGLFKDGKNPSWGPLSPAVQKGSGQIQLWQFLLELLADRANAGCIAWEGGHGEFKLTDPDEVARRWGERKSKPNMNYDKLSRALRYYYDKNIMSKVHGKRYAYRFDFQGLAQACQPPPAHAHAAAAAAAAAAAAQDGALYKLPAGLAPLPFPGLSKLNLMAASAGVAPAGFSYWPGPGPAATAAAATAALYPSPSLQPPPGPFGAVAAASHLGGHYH
How it was run: (§1)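 Binding signal is defined as a hexamer's read frequency for one factor over its frequency for the tag-only sample. To obtain reads, GST-fused human transcription factors were expressed in yeast, captured on glutathione beads, barcoded with DNA and pooled with that sample. Pools met 200 nmole of a 16-mer random double-stranded DNA library in Tris/NaCl/DTT/glycerol buffer for 30 min at room temperature before washing, 0.1% formaldehyde crosslinking, proximity ligation (BsaI/T4 ligase, 1 h, 37 °C), PCR and Illumina NextSeq500 sequencing.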

ETV5 = ETV5 (Homo sapiens, UniProt P41161 1-510); details: protein: recombinant; tags: N-terminal GST; dsDNA, one strand shown
Sequence of ETV5 (P41161 whole entry): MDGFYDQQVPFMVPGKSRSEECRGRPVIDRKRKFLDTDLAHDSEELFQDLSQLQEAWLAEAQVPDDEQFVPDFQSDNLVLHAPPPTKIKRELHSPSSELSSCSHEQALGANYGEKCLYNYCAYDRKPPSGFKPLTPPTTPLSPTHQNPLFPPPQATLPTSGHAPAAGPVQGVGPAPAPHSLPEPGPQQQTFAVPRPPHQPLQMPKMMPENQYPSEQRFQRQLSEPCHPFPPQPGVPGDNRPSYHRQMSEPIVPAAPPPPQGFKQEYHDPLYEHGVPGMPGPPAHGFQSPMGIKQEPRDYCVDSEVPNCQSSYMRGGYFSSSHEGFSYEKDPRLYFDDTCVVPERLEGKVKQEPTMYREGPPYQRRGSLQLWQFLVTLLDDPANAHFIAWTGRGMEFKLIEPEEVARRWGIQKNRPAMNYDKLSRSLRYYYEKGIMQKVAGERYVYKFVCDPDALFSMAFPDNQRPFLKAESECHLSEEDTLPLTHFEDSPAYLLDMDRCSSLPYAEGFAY
How it was run: as §1

HSF1 = HSF1 (Homo sapiens, UniProt Q00613 1-529); details: protein: recombinant; tags: N-terminal GST; chain copies: 3; dsDNA, one strand shown
Sequence of HSF1 (Q00613 whole entry): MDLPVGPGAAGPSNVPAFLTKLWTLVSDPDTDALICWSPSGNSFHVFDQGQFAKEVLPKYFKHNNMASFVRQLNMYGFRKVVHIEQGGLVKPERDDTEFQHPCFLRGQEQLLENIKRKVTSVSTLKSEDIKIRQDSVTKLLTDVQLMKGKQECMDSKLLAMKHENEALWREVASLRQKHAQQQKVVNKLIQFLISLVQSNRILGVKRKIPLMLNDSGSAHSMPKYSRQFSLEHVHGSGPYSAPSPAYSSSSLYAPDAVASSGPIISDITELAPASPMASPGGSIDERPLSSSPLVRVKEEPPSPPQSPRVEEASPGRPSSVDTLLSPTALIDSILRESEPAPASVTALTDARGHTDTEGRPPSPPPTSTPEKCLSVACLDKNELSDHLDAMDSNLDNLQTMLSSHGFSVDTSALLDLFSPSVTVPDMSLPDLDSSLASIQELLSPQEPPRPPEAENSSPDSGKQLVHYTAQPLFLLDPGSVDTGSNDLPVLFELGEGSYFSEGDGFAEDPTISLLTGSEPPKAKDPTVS
How it was run: as §1

SPIC = biological target: T2, SPIC (Homo sapiens, UniProt Q8N5J4 1-248); details: protein: recombinant; tags: N-terminal GST; dsDNA, one strand shown
T2 sequence: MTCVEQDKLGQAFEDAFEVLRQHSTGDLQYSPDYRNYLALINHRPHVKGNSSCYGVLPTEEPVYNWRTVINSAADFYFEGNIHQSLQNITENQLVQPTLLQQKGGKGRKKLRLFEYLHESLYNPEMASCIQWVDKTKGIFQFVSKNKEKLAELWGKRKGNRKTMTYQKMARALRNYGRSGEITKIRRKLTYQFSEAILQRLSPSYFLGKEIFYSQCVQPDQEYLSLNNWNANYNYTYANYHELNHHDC
How it was run: as §1

ELF4 = ELF4 (Homo sapiens, UniProt Q99607 1-663); details: protein: recombinant; tags: N-terminal GST; dsDNA, one strand shown
Sequence of ELF4 (Q99607 whole entry): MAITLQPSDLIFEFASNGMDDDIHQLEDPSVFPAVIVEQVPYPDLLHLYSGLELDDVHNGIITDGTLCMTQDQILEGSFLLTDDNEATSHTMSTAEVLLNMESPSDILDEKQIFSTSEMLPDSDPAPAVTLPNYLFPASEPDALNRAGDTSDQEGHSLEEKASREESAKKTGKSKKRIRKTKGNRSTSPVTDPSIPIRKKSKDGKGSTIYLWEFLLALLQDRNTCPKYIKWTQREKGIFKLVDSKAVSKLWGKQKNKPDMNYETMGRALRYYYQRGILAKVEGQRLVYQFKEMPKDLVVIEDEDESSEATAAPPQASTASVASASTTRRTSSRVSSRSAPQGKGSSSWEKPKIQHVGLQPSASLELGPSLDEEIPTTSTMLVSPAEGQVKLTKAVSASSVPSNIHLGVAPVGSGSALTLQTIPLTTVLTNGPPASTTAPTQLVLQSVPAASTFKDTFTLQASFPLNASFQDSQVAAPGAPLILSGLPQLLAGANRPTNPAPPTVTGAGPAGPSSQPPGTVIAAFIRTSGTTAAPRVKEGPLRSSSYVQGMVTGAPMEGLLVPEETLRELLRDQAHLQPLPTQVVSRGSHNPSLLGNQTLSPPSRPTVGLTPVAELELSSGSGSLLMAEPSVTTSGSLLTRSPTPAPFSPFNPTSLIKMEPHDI
How it was run: as §1

ELK4 = biological target: T3, ELK4 (Homo sapiens, UniProt P28324-2 1-405); details: protein: recombinant; tags: N-terminal GST; dsDNA, one strand shown
T3 sequence: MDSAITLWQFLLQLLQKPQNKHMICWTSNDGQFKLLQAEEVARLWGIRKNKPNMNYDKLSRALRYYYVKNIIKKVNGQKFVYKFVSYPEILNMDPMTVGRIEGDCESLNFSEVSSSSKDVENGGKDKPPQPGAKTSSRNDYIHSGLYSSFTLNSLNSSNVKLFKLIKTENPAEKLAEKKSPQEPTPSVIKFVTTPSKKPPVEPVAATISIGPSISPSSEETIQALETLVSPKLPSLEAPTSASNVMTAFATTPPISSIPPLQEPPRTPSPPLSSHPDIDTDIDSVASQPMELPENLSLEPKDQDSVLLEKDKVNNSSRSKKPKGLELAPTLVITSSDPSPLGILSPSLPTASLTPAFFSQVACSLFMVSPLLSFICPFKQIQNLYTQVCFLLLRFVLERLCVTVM
How it was run: as §1

ETV2 = biological target: T4, ETV2 (Homo sapiens, UniProt O00321 1-342); details: protein: recombinant; tags: N-terminal GST; dsDNA, one strand shown
T4 sequence: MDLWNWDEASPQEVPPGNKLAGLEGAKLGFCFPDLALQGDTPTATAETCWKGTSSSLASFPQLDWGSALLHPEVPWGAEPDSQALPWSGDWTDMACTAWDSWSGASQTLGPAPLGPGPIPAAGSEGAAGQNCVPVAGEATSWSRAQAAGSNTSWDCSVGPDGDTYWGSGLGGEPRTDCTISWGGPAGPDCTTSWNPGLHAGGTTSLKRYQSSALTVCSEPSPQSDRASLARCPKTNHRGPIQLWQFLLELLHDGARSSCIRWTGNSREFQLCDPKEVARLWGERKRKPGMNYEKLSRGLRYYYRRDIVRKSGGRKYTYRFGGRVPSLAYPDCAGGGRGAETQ
How it was run: as §1

ELF3 = biological target: T5, ELF3 (Homo sapiens, UniProt P78545 1-371); details: protein: recombinant; tags: N-terminal GST; dsDNA, one strand shown
T5 sequence: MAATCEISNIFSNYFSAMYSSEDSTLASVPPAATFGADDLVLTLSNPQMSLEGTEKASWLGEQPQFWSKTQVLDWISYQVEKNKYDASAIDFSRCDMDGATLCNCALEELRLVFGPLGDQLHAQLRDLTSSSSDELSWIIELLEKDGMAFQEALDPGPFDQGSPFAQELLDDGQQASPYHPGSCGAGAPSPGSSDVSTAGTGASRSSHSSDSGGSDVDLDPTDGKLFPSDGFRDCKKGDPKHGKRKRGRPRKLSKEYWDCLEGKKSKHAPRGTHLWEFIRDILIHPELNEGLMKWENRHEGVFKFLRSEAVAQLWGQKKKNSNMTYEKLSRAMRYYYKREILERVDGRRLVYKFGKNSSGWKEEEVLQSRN
How it was run: as §1

CRX = CRX (Homo sapiens, UniProt O43186 1-299); details: protein: recombinant; tags: N-terminal GST; dsDNA, one strand shown
Sequence of CRX (O43186 whole entry): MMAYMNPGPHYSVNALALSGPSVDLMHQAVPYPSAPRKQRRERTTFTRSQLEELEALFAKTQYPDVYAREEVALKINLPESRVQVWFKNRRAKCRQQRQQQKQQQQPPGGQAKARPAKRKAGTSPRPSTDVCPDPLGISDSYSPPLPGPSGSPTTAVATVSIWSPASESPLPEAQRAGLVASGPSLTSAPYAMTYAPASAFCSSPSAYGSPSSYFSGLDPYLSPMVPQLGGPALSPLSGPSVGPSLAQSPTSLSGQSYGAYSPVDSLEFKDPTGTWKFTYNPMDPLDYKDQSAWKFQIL
How it was run: as §1

ETV1 = ETV1 (Homo sapiens, UniProt P50549 1-477); details: protein: recombinant; tags: N-terminal GST; dsDNA, one strand shown
Sequence of ETV1 (P50549 whole entry): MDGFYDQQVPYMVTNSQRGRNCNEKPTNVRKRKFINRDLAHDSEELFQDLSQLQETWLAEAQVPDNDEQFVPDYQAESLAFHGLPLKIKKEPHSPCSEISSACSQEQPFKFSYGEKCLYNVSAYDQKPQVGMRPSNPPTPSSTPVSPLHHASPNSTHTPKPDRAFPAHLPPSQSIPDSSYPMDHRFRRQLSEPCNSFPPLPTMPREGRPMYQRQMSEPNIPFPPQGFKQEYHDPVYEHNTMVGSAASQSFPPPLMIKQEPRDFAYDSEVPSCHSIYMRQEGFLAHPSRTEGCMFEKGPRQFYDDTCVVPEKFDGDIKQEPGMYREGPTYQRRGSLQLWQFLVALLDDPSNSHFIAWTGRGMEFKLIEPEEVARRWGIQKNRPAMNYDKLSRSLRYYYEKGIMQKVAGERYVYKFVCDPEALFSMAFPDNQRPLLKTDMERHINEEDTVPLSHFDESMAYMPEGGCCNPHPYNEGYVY
How it was run: as §1

ERF = biological target: T6, ERF (Homo sapiens, UniProt P50548 1-548); details: protein: recombinant; tags: N-terminal GST; dsDNA, one strand shown
T6 sequence: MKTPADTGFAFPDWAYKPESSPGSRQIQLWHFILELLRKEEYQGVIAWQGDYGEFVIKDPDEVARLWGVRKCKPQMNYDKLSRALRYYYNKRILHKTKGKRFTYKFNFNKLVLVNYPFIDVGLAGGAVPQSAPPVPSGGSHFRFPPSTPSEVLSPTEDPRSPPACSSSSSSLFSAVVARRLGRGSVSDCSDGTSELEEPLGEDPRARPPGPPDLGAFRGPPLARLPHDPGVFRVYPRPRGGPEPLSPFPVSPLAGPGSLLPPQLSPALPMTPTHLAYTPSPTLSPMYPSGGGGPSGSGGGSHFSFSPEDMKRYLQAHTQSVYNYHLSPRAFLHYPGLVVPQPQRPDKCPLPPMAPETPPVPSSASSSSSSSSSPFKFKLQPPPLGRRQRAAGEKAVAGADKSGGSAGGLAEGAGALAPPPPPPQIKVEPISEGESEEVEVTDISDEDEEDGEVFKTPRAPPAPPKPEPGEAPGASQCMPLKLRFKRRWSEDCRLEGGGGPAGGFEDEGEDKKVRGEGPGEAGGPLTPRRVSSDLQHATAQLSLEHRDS
How it was run: as §1

ETV3L = biological target: T7, ETV3L (Homo sapiens, UniProt Q6ZN32 1-361); details: protein: recombinant; tags: N-terminal GST; dsDNA, one strand shown
T7 sequence: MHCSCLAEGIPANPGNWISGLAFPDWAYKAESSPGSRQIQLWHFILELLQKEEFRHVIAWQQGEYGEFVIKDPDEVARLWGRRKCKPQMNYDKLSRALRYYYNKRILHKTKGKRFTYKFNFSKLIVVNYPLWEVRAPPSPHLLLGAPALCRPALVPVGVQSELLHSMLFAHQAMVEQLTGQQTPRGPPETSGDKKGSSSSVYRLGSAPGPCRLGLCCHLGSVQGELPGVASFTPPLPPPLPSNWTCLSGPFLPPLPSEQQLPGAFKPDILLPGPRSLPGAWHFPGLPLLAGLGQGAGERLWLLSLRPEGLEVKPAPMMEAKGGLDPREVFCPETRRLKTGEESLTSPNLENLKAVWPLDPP
How it was run: as §1

ETS2 = biological target: T8, ETS2 (Homo sapiens, UniProt P15036 1-469); details: protein: recombinant; tags: N-terminal GST; dsDNA, one strand shown
T8 sequence: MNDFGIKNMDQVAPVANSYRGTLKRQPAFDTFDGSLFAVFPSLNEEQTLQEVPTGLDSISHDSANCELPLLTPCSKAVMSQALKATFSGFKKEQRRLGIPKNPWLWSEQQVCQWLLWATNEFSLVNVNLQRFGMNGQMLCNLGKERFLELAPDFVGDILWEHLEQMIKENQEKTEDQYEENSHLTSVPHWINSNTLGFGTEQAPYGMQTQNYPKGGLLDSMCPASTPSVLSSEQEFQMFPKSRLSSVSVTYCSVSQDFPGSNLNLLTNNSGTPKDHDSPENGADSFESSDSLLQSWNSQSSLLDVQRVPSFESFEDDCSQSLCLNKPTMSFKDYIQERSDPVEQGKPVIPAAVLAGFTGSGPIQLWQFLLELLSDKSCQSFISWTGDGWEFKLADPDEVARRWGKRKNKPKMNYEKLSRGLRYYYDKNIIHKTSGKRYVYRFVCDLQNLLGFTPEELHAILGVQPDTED
How it was run: as §1

SPDEF = biological target: T9, SPDEF (Homo sapiens, UniProt O95238 1-335); details: protein: recombinant; tags: N-terminal GST; dsDNA, one strand shown
T9 sequence: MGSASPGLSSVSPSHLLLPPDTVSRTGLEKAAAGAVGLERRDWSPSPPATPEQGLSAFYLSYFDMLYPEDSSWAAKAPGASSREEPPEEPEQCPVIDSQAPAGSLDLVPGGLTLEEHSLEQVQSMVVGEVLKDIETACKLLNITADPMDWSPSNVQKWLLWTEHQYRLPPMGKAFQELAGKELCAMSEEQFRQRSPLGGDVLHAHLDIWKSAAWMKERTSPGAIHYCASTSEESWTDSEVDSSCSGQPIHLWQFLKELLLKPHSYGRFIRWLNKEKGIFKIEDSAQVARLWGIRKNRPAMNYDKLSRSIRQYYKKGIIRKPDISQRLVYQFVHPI
How it was run: as §1

ETV7 = biological target: T10, ETV7 (Homo sapiens, UniProt Q9Y603 1-341); details: protein: recombinant; tags: N-terminal GST; dsDNA, one strand shown
T10 sequence: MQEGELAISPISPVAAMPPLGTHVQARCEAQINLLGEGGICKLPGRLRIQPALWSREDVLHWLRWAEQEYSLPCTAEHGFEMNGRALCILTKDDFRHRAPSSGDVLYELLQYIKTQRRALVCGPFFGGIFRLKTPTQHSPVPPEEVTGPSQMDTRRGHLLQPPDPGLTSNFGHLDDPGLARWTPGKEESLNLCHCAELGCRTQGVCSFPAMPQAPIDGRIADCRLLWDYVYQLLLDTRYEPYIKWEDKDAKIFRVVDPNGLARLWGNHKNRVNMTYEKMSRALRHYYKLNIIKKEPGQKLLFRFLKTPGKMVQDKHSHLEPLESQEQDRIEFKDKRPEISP
How it was run: as §1

ELF5 = biological target: T11, ELF5 (Homo sapiens, UniProt Q9UKW6-2 1-255); details: protein: recombinant; tags: N-terminal GST; dsDNA, one strand shown
T11 sequence: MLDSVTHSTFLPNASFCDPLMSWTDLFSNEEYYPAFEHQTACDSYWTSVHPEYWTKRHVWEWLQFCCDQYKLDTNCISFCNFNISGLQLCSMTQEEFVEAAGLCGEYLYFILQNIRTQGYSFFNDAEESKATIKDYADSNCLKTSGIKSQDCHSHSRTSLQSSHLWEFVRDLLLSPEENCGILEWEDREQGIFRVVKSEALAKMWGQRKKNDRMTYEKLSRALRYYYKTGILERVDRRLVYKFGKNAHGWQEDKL
How it was run: as §1

ETV3 = biological target: T12, ETV3 (Homo sapiens, UniProt P41162-2 1-143); details: protein: recombinant; tags: N-terminal GST; dsDNA, one strand shown
T12 sequence: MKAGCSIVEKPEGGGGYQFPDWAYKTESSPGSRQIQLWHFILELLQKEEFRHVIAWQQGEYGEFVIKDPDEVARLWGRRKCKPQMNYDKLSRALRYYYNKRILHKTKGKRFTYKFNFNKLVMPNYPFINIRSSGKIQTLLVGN
How it was run: as §1

ETV6 = ETV6 (Homo sapiens, UniProt P41212 1-452); details: protein: recombinant; tags: N-terminal GST; dsDNA, one strand shown
Sequence of ETV6 (P41212 whole entry): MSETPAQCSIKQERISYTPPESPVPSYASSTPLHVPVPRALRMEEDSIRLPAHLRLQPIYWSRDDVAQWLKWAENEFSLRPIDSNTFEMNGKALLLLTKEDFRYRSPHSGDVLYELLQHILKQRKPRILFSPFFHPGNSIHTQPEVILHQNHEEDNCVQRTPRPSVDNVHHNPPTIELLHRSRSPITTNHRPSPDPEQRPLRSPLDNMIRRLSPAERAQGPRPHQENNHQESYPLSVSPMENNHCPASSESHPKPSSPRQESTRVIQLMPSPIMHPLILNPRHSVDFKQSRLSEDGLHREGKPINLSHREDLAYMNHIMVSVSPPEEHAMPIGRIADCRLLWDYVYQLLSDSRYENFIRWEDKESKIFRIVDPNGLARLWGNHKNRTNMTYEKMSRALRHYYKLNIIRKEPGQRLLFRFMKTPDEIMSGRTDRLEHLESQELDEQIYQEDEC
How it was run: as §1

Sequence: TCCATG
- binding signal (FEV): 1.11 fold enrichment (6-mer frequency, TF over GST control)
- binding signal (ETV5): 1.2 fold enrichment (6-mer frequency, TF over GST control)
- binding signal (HSF1): 1.1 fold enrichment (6-mer frequency, TF over GST control)
- binding signal (SPIC): 1.05 fold enrichment (6-mer frequency, TF over GST control)
- binding signal (ELF4): 1.16 fold enrichment (6-mer frequency, TF over GST control)
- binding signal (ELK4): 1.25 fold enrichment (6-mer frequency, TF over GST control)
- binding signal (ETV2): 1.2 fold enrichment (6-mer frequency, TF over GST control)
- binding signal (ELF3): 1.25 fold enrichment (6-mer frequency, TF over GST control)
- binding signal (CRX): 1.13 fold enrichment (6-mer frequency, TF over GST control)
- binding signal (ETV1): 1.09 fold enrichment (6-mer frequency, TF over GST control)
- binding signal (ERF): 1.1 fold enrichment (6-mer frequency, TF over GST control)
- binding signal (ETV3L): 1.17 fold enrichment (6-mer frequency, TF over GST control)
- binding signal (ETS2): 1.1 fold enrichment (6-mer frequency, TF over GST control)
- binding signal (SPDEF): 1.1 fold enrichment (6-mer frequency, TF over GST control)
- binding signal (ETV7): 1.03 fold enrichment (6-mer frequency, TF over GST control)
- binding signal (ELF5): 1.11 fold enrichment (6-mer frequency, TF over GST control)
- binding signal (ETV3): 1.19 fold enrichment (6-mer frequency, TF over GST control)
- binding signal (ETV6): 1.2 fold enrichment (6-mer frequency, TF over GST control)
